Test results taken from PubChem BioAssay (NCI).
Compounds without any hit were thinned out: in the full panel of roughly 79,000, 15% have a hit. Calls of active or inactive are those of the source. No stated cut-off is given here; in the data, active means growth inhibition above about 70%; inactive means the rest.

Assays:
[1] = NCI Yeast Anticancer Drug Screen. Data for the rad50 strain (AID 155);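 further: 0% = growth of vehicle-only cultures of the same strain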; conditions: S. cerevisiae rad50 strain growth inhibition; at 50.0 µM; stronger effect = higher value
How it was run: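 Growth of the mutant yeast was measured after compound exposure and referenced to vehicle-treated cultures.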

[2] = NCI Yeast Anticancer Drug Screen. Data for the mec2-1 strain (AID 157); conditions: S. cerevisiae mec2-1 strain, at 50.0 µM, stronger effect = higher value
How it was run: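 Yeast mec2-1 mutant treated with compound. Readout: growth inhibition vs vehicle controls.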

[3] = NCI Yeast Anticancer Drug Screen. Data for the sgs1 mgt1 strain (AID 161);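 further: 0% = growth of cultures given vehicle only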; conditions: S. cerevisiae sgs1 mgt1 strain, at 50.0 µM, stronger effect = higher value
How it was run: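 Mutant yeast exposed to compound; growth scored against vehicle-only wells.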

[4] = NCI Yeast Anticancer Drug Screen. Data for the cln2 rad14 strain (AID 165);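 further: 0% = growth equal to vehicle treated cultures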; conditions: S. cerevisiae cln2 rad14 strain, at 50.0 µM, stronger effect = higher value
How it was run: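 cln2 rad14 yeast strain; compound exposure; growth inhibition read vs vehicle controls.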

[5] = NCI Yeast Anticancer Drug Screen. Data for the bub3 strain (AID 167); conditions: S. cerevisiae bub3 mutant strain, at 50.0 µM, stronger effect = higher value
How it was run: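 Whole-cell yeast assay. The mutant strain was incubated with compounds, and growth inhibition was determined by comparison with vehicle-treated cells.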

[6] = NCI Yeast Anticancer Drug Screen. Data for the mlh1 rad18 strain (AID 175); conditions: S. cerevisiae mlh1 rad18 strain growth inhibition; at 50.0 µM; stronger effect = higher value
How it was run: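 Yeast w/ defined DNA-repair lesions; compound exposure; growth vs vehicle controls → % inhibition.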

Measured: growth inhibition

CN1CC2=C(NC(=S)NC2c2ccccc2)/C(=C/c2ccccc2)C1 (stereo not drawn)
inactive: [1] -14.5% | [2] -8.75% | [3] 5.65% | [4] 6.8% | [5] 22.4% | [6] -13.2%

C/C(CCc1ccccc1)=N/Nc1ccc([N+](=O)[O-])cc1[N+](=O)[O-]
inactive: [1] 0.65% | [2] -4.75% | [3] 10.2% | [4] 0.05% | [5] 13.4% | [6] -4.55%

N#Cc1nc(-c2cc([N+](=O)[O-])cc([N+](=O)[O-])c2)oc1N
inactive: [1] -14.6% | [2] -10.6% | [3] -4.7% | [4] 1.8% | [5] 0.05% | [6] -8.6%

CC(C)Cc1ccc(C(C)CC2=CCC(CN(C)C)C2=O)cc1 (stereo not drawn)
active: [1] 79.2% | [2] 91.5% | [3] 90.2% | [4] 84.4% | [5] 88.7% | [6] 89.3%

Cn1c(=O)ccc2c1nc1ccccc1[n+]2[O-]
inactive: [1] -6.25% | [2] 4.65% | [3] -6.7% | [4] -30.8% | [5] 4.75% | [6] -11.8%

CC(=O)Nc1ncc2ccccc2c1-c1ccc(NC(=O)CCCl)cc1
inactive: [1] -0.65% | [2] 19.4% | [3] 19.8% | [4] -1.3% | [5] 3.6% | [6] 12.8%

CCOC(CN(C)C(=S)Nc1cccc2ccccc12)OCC
inactive: [1] -27.1% | [2] -30.1% | [3] -2.2% | [4] -6.45% | [5] -6.9% | [6] -13.2%

C=C1C(=O)OC(CCCCCCCCCCCCCC(C)=O)[C@H]1C(=O)O (stereo partly drawn)
inactive: [1] 10.2% | [2] -9.75% | [3] 22.1% | [4] 4.85% | [5] -10.9% | [6] 9.8%

CCC1CN2CCc3cc(OC)c(OC)cc3C2CC1CC1c2cc(OC)c(OC)cc2CCN1C(=O)C1CCCN1 (stereo not drawn)
inactive: [1] -1.45% | [2] -1.45% | [3] 12.1% | [4] 6.85% | [5] 7.65% | [6] -3.4%

COc1cc(C(=O)O)ccc1OS(=O)(=O)O
inactive: [1] -17.4% | [2] -62.5% | [3] -10.7% | [4] -21.6% | [5] -11% | [6] -31.3%

CC(=O)Nc1cc(CN2CCCCC2)c(O)c2ncccc12
inactive: [1] -8.65% | [2] -21.4% | [3] -38.3% | [4] -36% | [5] -35.1% | [6] -8.05%

Cc1nc(Nc2ccc([N+](=O)[O-])cc2)sc1C(=O)/C=C/c1ccc(N(C)C)cc1
inactive: [1] 5.1% | [2] -6.85% | [3] 5.6% | [4] 16.2% | [5] 18.6% | [6] -1.1%

OC1(C#Cc2ccccc2)c2ccccc2C(O)(C#Cc2ccccc2)c2ccccc21 (stereo not drawn)
inactive: [1] 9.95% | [2] -11.8% | [3] 1.6% | [4] 14.1% | [5] -10.3% | [6] 10.1%

CC(=O)OCCOCNC(=S)N/N=C/c1ccccn1
inactive: [1] 24.2% | [2] 26% | [3] -8.35% | [4] 6.7% | [5] 12.6% | [6] 45.6%

O=C(O)COc1cc(Br)cc(Br)c1
inactive: [1] 1.4% | [2] -14.2% | [3] -7.55% | [4] 16% | [5] -3.9% | [6] -1.7%

CC(C)=C(Cl)c1c(C)cc(C)c(CC(N)=O)c1C
inactive: [1] -14.1% | [2] -3.75% | [3] -8.15% | [4] -27.2% | [5] -9.95% | [6] 10.1%

c1ccc(SSc2ccc3ccccc3c2)cc1
inactive: [1] 22.4% | [2] 39.1% | [3] 32.6% | [4] 24.6% | [5] 31.4% | [6] 28.3%

Fc1c(F)c(F)c(SN=S=Nc2ccccc2)c(F)c1F
inactive: [1] 13.4% | [2] 12.1% | [3] 13.3% | [4] -1.35% | [5] 15.1% | [6] 26.9%

Cc1ccc(Br)cc1C(=O)O
inactive: [1] 20.8% | [2] 2.25% | [3] 15.2% | [4] 13.8% | [5] -6.1% | [6] 15.4%

CN(C=O)c1ccc([N+](=O)[O-])cc1
inactive: [1] 7.1% | [2] -6.5% | [3] -7.15% | [4] 5.7% | [5] 1.4% | [6] -3.4%

CC/C=C/CC(=O)NCc1ccc(O)c(OC)c1
inactive: [1] 5.45% | [2] -1.15% | [3] -7.95% | [4] 48.3% | [5] -2.9% | [6] -16.7%

CCOC1C=CCCC1 (stereo not drawn)
inactive: [1] -1.75% | [2] 23.6% | [3] -6.35% | [4] 9.4% | [5] 14.8% | [6] -14%

NC1=C(O)C(=O)C(c2ccc3c(c2)CCC3)O1 (stereo not drawn)
inactive: [1] -24.5% | [2] -14.7% | [3] -22.4% | [4] -12.6% | [5] -14% | [6] -9.1%

NC(=S)NO
inactive: [1] -1.85% | [2] -3.8% | [3] 2.35% | [4] 22.6% | [5] 8% | [6] -19.9%

CC12CCC3c4ccc(OC(=O)c5ccccc5)cc4CCC3C1CC(O)C2 (stereo not drawn)
inactive: [1] -5.5% | [2] 38.1% | [3] 50.2% | [4] 42.7% | [5] 69.6% | [6] 11.9%

CCOC(=O)C1CC(=O)C=C2CCCCC21 (stereo not drawn)
inactive: [1] -4.05% | [2] -27.7% | [3] -7.55% | [4] 5.35% | [5] -30.1% | [6] 13.4%

C[Si](C)(CCCOCC1CO1)O[Si](C)(C)CCCOCC1CO1 (stereo not drawn)
inactive: [1] 26.9% | [2] -29.4% | [3] -5.05% | [4] 17.6% | [5] -8.4% | [6] -31.1%

Cc1ccc(C)c(N2C(=O)C(=O)C(c3nc4ccccc4s3)/C(=N/NC(=O)NN)C2=O)c1 (stereo not drawn)
inactive: [1] 1.9% | [2] 14.1% | [3] -5.75% | [4] -2.55% | [5] -2.1% | [6] -16.9%

CC(=O)CCC(=O)c1ccoc1
inactive: [1] 9.05% | [2] -4.2% | [3] 4.4% | [4] -10.1% | [5] -9.55% | [6] 9.25%

CCO/C=C1/N=C(Cc2ccccc2)OC1=O
inactive: [1] 18.4% | [2] -2.05% | [3] 7.65% | [4] 23.4% | [5] 3.65% | [6] 13%

CCCCNc1ccc(Cl)cc1
inactive: [1] 0.75% | [2] -5.4% | [3] -16.7% | [4] -27.9% | [5] -15.5% | [6] -15.6%

CCN(CC)CCOB(c1cccc2ccccc12)c1cccc2ccccc12
inactive: [1] 39.6% | [2] 24.4% | [3] 17.1% | [4] 26.8% | [5] -3.4% | [6] 43.8%

COC(SC)(SC)c1cc(-c2c(Cl)cccc2Cl)no1
inactive: [1] -7.25% | [2] -7.55% | [3] -3.1% | [4] 4.3% | [5] 27.6% | [6] -4.15%

Cc1nc(-c2ccccc2)oc1-c1ccccc1
inactive: [1] 8.6% | [2] -1.5% | [3] -1.7% | [4] 6.95% | [5] 0.05% | [6] -4.35%

COC(=O)C1(CC(=O)c2ccncc2)NC(=S)NC(=O)C1C#N (stereo not drawn)
inactive: [1] 2% | [2] -11.8% | [3] -19.1% | [4] -22.4% | [5] -22.8% | [6] -5.75%

CC(O)CN1CNC(=S)NC1 (stereo not drawn)
inactive: [1] -3.8% | [2] -39.3% | [3] -3.55% | [4] 8.75% | [5] -16.2% | [6] -7.25%

NC(=O)COC(=O)c1c(Cl)nc2sccn12
inactive: [1] 7.55% | [2] 5.1% | [3] -13.9% | [4] 4.75% | [5] 24.6% | [6] 19.1%

NC(=O)Cc1ccncc1
inactive: [1] 5.95% | [2] -2.85% | [3] -3.95% | [4] -9.9% | [5] -2.7% | [6] 1.55%
